# Assay results reported in PubChem BioAssay AID1159580 (chemical genetic matrix, 2015).
# The whole screen tested about 5,500 compounds, of which about 2,000 (36%) were called active. Another 18% or so got no clear call; they are omitted. Some of the results follow. Values without a mark were called inactive. Rule as the data show it: active = normalized growth mostly below about 0.91 (no sharp cut-off); inconclusive = no clear call, values can overlap the other calls; inactive = mostly above about 0.92.
# Assay: chemical genetic growth profiling, strain panel (AID 1159580);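 also: tested at 20 µM; growth read once vehicle control cultures reached saturation at 30 °C; 1 = growth at the plate median or of vehicle wells; lower values mean less growth of the strain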
# Conditions: S. cerevisiae deletion strains, growth OD
# [1] = locus YDL101C, strain DUN1, hits give low values
# [2] = locus YHR030C, strain SLT2, hits give low values
smiles,measurement,setting,value
CCC(C(=O)Nc1ccc(C(F)(F)F)cc1)c1ccccc1 (centres undefined),normalized growth,"locus YAL013W, strain DEP1, hits give low values",0.989
same,normalized growth,"locus YBR229C, strain ROT2, hits give low values",0.984
same,normalized growth,"locus YCL061C, strain MRC1, hits give low values",0.958
same,normalized growth,[1],0.956
same,normalized growth,"locus YDL134C, strain PPH21, hits give low values",0.977
same,normalized growth,"locus YDR150W, strain NUM1, hits give low values",0.952
same,normalized growth,"locus YEL061C, strain CIN8, hits give low values",1.03
same,normalized growth,"locus YGR078C, strain PAC10, hits give low values",0.958
same,normalized growth,[2],0.986
same,normalized growth,"locus YHR087W, strain rtc3, hits give low values",0.998
same,normalized growth,"locus YJR043C, strain POL32, hits give low values",0.972
same,normalized growth,"locus YJR075W, strain HOC1, hits give low values",0.96
same,normalized growth,"locus YKL190W, strain CNB1, hits give low values",0.982
same,normalized growth,"locus YLR039C, strain RIC1, hits give low values",0.923
same,normalized growth,"locus YLR058C, strain SHM2 (second series), hits give low values",0.982
same,normalized growth,"locus YLR085C, strain ARP6, hits give low values",0.925
same,normalized growth,"locus YLR262C, strain YPT6, hits give low values",0.987
same,normalized growth,"locus YML094W, strain GIM5, hits give low values",0.981
same,normalized growth,"locus YMR219W, strain ESC1, hits give low values",0.994
same,normalized growth,"locus YMR263W, strain SAP30, hits give low values",0.99
same,normalized growth,"locus YNL128W, strain TEP1, hits give low values",0.982
same,normalized growth,"locus YNL153C, strain GIM3, hits give low values",0.968
same,normalized growth,"locus YNL298W, strain CLA4 (second series), hits give low values",0.945
same,normalized growth,"locus YNL322C, strain KRE1, hits give low values",0.99
same,normalized growth,"locus YNR030W, strain Alg12, hits give low values",0.976
same,normalized growth,"locus YPL055C, strain LGE1, hits give low values",1.01
same,normalized growth,"locus YPL241C, strain CIN2, hits give low values",0.932
same,normalized growth,"locus YPR135W, strain CTF4, hits give low values",0.906
CC(C)c1ccc(NC(=S)NC(=O)c2ccccc2)cc1,normalized growth,"locus YAR019C, strain CDC15, hits give low values",0.964
same,normalized growth,"locus YBL105C, strain PKC1, hits give low values",0.952
same,normalized growth,"locus YBR135W, strain CKS1, hits give low values",0.957
same,normalized growth,"locus YBR136W, strain MEC1, hits give low values",0.963
same,normalized growth,"locus YBR160W, strain CDC28, hits give low values",0.961
same,normalized growth,"locus YDL017W, strain CDC7, hits give low values",0.96
same,normalized growth,"locus YDL028C, strain MPS1, hits give low values",0.953
same,normalized growth,[1],0.96
same,normalized growth,"locus YDL108W, strain KIN28, hits give low values",0.971
same,normalized growth,"locus YDL132W, strain cdc53, hits give low values",0.953
same,normalized growth,"locus YDL214C, strain PRR2, hits give low values",0.939
same,normalized growth,"locus YDR052C, strain DBF4, hits give low values",0.962
same,normalized growth,"locus YDR054C, strain cdc34, hits give low values",0.94
same,normalized growth,"locus YDR226W, strain ADK1, hits give low values",0.955
same,normalized growth,"locus YDR477W, strain SNF1, hits give low values",0.923
same,normalized growth,"locus YER123W, strain YCK3, hits give low values",0.959
same,normalized growth,"locus YER133W, strain GLC7, hits give low values",0.938
same,normalized growth,"locus YFL009W, strain cdc4, hits give low values",0.952
same,normalized growth,"locus YFL029C, strain CAK1, hits give low values",0.953
same,normalized growth,"locus YFR003C, strain YPI1, hits give low values",0.961
same,normalized growth,"locus YFR019W, strain FAB1, hits give low values",0.999
same,normalized growth,"locus YFR028C, strain CDC14, hits give low values",0.958
same,normalized growth,"locus YGR040W, strain KSS1, hits give low values",0.918
same,normalized growth,"locus YGR052W, strain FMP48, hits give low values",1.03
same,normalized growth,"locus YGR092W, strain DBF2, hits give low values",0.851
same,normalized growth,[2],0.797 (active)
same,normalized growth,"locus YHR079C, strain IRE1, hits give low values",0.882
same,normalized growth,"locus YHR082C, strain KSP1, hits give low values",0.974
same,normalized growth,"locus YHR205W, strain SCH9, hits give low values",0.904
same,normalized growth,"locus YIL147C, strain SLN1, hits give low values",0.963
same,normalized growth,"locus YJL095W, strain BCK1, hits give low values",0.883
same,normalized growth,"locus YJL128C, strain PBS2, hits give low values",0.94
same,normalized growth,"locus YJL157C, strain FAR1, hits give low values",0.923
same,normalized growth,"locus YJR016C, strain ILV3, hits give low values",0.958
same,normalized growth,"locus YJR066W, strain TOR1 (second series), hits give low values",0.906
same,normalized growth,"locus YJR066W, strain TOR1, hits give low values",0.891
same,normalized growth,"locus YKL048C, strain ELM1, hits give low values",0.968
same,normalized growth,"locus YKL067W, strain YNK1, hits give low values",0.953
same,normalized growth,"locus YKL101W, strain HSL1, hits give low values",0.957
same,normalized growth,"locus YKL193C, strain SDS22, hits give low values",0.954
same,normalized growth,"locus YKL203C, strain TOR2, hits give low values",0.96
same,normalized growth,"locus YLR113W, strain HOG1, hits give low values",0.919
same,normalized growth,"locus YLR133W, strain CKI1, hits give low values",0.941
same,normalized growth,"locus YLR403W, strain SFP1, hits give low values",0.879
same,normalized growth,"locus YML070W, strain DAK1, hits give low values",0.97
same,normalized growth,"locus YMR001C, strain CDC5, hits give low values",0.951
same,normalized growth,"locus YMR205C, strain PFK2 (second series), hits give low values",0.956
same,normalized growth,"locus YMR277W, strain FCP1, hits give low values",0.962
same,normalized growth,"locus YNL006W, strain LST8, hits give low values",0.966
same,normalized growth,"locus YNL020C, strain ARK1, hits give low values",0.926
same,normalized growth,"locus YNL161W, strain CBK1, hits give low values",0.959
same,normalized growth,"locus YNL183C, strain NPR1, hits give low values",0.957
same,normalized growth,"locus YNL207W, strain RIO2, hits give low values",0.953
same,normalized growth,"locus YNL222W, strain SSU72, hits give low values",0.959
same,normalized growth,"locus YNL307C, strain MCK1 (second series), hits give low values",0.91
same,normalized growth,"locus YOL078W, strain AVO1, hits give low values",0.956
same,normalized growth,"locus YOL136C, strain PFK27, hits give low values",0.959
same,normalized growth,"locus YOR061W, strain CKA2, hits give low values",0.904
same,normalized growth,"locus YOR119C, strain RIO1, hits give low values",0.921
same,normalized growth,"locus YOR231W, strain MKK1, hits give low values",0.911
same,normalized growth,"locus YOR329C, strain SCD5, hits give low values",0.956
same,normalized growth,"locus YPL031C, strain PHO85, hits give low values",0.898
same,normalized growth,"locus YPL153C, strain RAD53, hits give low values",0.921
same,normalized growth,"locus YPL204W, strain HRR25, hits give low values",0.933
same,normalized growth,"locus YPL209C, strain IPL1, hits give low values",0.954
same,normalized growth,"locus YPL256C, strain CLN2, hits give low values",0.92
same,normalized growth,"locus YPR025C, strain CCL1, hits give low values",0.955
same,normalized growth,"locus YPR106W, strain ISR1, hits give low values",0.958
same,normalized growth,"locus YPR111W, strain DBF20, hits give low values",0.964
same,normalized growth,"strain NNK1, hits give low values",0.967
same,normalized growth,"strain TSCII, hits give low values",0.947
